# Measured values as given in the supplement of paper PMC8728848.
# Many of the other results were omitted from the sample, so the strongest signals are more common in it than they were.
# B1: BIp1-His (Cryptococcus neoformans) (protein)
# chain: MFTKIFVALFAATAVLSAPVESAEKRITHTGRATFYSPSVGIGACGWQNTDEELVVALNAPQYALNADHNCGQSVRITNEQNGNQEIAKVVDLCPGCNDGDLDMSPALFGALNNNDFDQGVFPISWNFLPRDDTSSSN
# How the values were obtained:
# Assay in all cases: glycan array binding signal (z-score within array); higher = stronger binding
# Settings in all cases: glycan notation: IUPAC condensed, linker removed
# Fuc(a1-2)Gal(b1-3)GalNAc = target: Fuc(a1-2)Gal(b1-3)GalNAc
# How it was run: (§1)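 Columns mapping to the same glycan were averaged after glycan names were converted to IUPAC-condensed notation. The data come from 3228 arrays in the Consortium for Functional Glycomics database, limited to those with an available protein sequence. Binding is reported as a within-array Z-score averaged across arrays of one protein sequence and across linkers.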
# [1] = target: Fuc(a1-2)Gal(b1-3)GlcNAc(b1-3)[Fuc(a1-2)Gal(b1-3)GlcNAc(b1-6)]GalNAc
# How it was run: as §1
# [2] = target: Fuc(a1-2)[Gal(a1-3)]Gal(b1-3)GlcNAc(b1-6)GalNAc
# How it was run: as §1
# [3] = target: Fuc(a1-2)[Gal(a1-3)]Gal(b1-4)[Fuc(a1-3)]GlcNAc(b1-3)GalNAc
# How it was run: as §1
# [4] = target: Fuc(a1-3)[Gal(b1-4)]GlcNAc
# How it was run: as §1
# [5] = target: Fuc(a1-3)[Gal(b1-4)]GlcNAc(b1-6)GalNAc
# How it was run: as §1
# [6] = target: Fuc(a1-3)[Gal(b1-4)]GlcNAc(b1-6)[Gal(b1-3)GlcNAc(b1-3)]Gal(b1-4)Glc
# How it was run: as §1
# [7] = target: Fuc(a1-3)[Gal3S(b1-4)]GlcNAc6S
# How it was run: as §1
# Gal(a1-3)Gal(b1-4)Glc = target: Gal(a1-3)Gal(b1-4)Glc
# How it was run: as §1
# [8] = target: Gal(b1-3)GalNAc(b1-3)Gal(a1-4)Gal(b1-4)Glc
# How it was run: as §1
# [9] = target: Gal(b1-3)[GlcNAc(b1-6)]GalNAc
# How it was run: as §1
# [10] = target: Gal(b1-4)GlcNAc(b1-2)Man(a1-3)[GlcNAc(b1-4)][Gal(b1-4)GlcNAc(b1-2)Man(a1-6)]Man(b1-4)GlcNAc(b1-4)GlcNAc
# How it was run: as §1
# [11] = target: Gal(b1-4)GlcNAc(b1-2)[Gal(b1-4)GlcNAc(b1-6)]Man(a1-6)[Gal(b1-4)GlcNAc(b1-2)Man(a1-3)]Man(b1-4)GlcNAc(b1-4)GlcNAc
# How it was run: as §1
# [12] = target: Gal(b1-4)GlcNAc(b1-2)[Gal(b1-4)GlcNAc(b1-6)]Man(a1-6)[GlcNAc(b1-4)][Gal(b1-4)GlcNAc(b1-2)[Gal(b1-4)GlcNAc(b1-4)]Man(a1-3)]Man(b1-4)GlcNAc(b1-4)[Fuc(a1-6)]GlcNAc
# How it was run: as §1
# [13] = target: Gal(b1-4)GlcNAc(b1-3)Gal(b1-4)GlcNAc(b1-2)Man(a1-3)[Gal(b1-4)GlcNAc(b1-3)Gal(b1-4)GlcNAc(b1-2)Man(a1-6)]Man(b1-4)GlcNAc(b1-4)[Fuc(a1-6)]GlcNAc
# How it was run: as §1
# [14] = target: Gal(b1-4)GlcNAc(b1-3)Gal(b1-4)GlcNAc(b1-2)[Gal(b1-4)GlcNAc(b1-3)Gal(b1-4)GlcNAc(b1-6)]Man(a1-6)[Gal(b1-4)GlcNAc(b1-3)Gal(b1-4)GlcNAc(b1-2)Man(a1-3)]Man(b1-4)GlcNAc(b1-4)[Fuc(a1-6)]GlcNAc
# How it was run: as §1
# [15] = target: Gal(b1-4)GlcNAc(b1-3)Gal(b1-4)GlcNAc(b1-3)Gal(b1-4)GlcNAc(b1-2)Man(a1-3)[Gal(b1-4)GlcNAc(b1-3)Gal(b1-4)GlcNAc(b1-3)Gal(b1-4)GlcNAc(b1-2)Man(a1-6)]Man(b1-4)GlcNAc(b1-4)GlcNAc
# How it was run: as §1
# [16] = target: Gal(b1-4)GlcNAc(b1-3)Gal(b1-4)GlcNAc(b1-3)Gal(b1-4)GlcNAc(b1-2)[Gal(b1-4)GlcNAc(b1-3)Gal(b1-4)GlcNAc(b1-3)Gal(b1-4)GlcNAc(b1-6)]Man(a1-6)[Gal(b1-4)GlcNAc(b1-3)Gal(b1-4)GlcNAc(b1-3)Gal(b1-4)GlcNAc(b1-2)Man(a1-3)]Man(b1-4)GlcNAc(b1-4)[Fuc(a1-6)]GlcNAc
# How it was run: as §1
# [17] = target: Gal(b1-4)GlcNAc(b1-3)Gal(b1-4)GlcNAc(b1-3)Gal(b1-4)GlcNAc(b1-3)Gal(b1-4)GlcNAc(b1-2)Man(a1-3)[Gal(b1-4)GlcNAc(b1-3)Gal(b1-4)GlcNAc(b1-3)Gal(b1-4)GlcNAc(b1-3)Gal(b1-4)GlcNAc(b1-2)Man(a1-6)]Man(b1-4)GlcNAc(b1-4)[Fuc(a1-6)]GlcNAc
# How it was run: as §1
# Gal3S6S(b1-4)GlcNAc6S = target: Gal3S6S(b1-4)GlcNAc6S
# How it was run: as §1
# [18] = target: GalNAc(a1-3)GalNAc(b1-3)Gal(a1-4)Gal(b1-4)GlcNAc
# How it was run: as §1
# GalNAc(b1-4)Gal(b1-4)Glc = target: GalNAc(b1-4)Gal(b1-4)Glc
# How it was run: as §1
# GalNAc(b1-6)GalNAc = target: GalNAc(b1-6)GalNAc
# How it was run: as §1
# [19] = target: GlcNAc(a1-4)Gal(b1-4)GlcNAc(b1-3)Gal(b1-4)GlcNAc
# How it was run: as §1
# [20] = target: GlcNAc(a1-4)Gal(b1-4)GlcNAc(b1-3)Gal(b1-4)[Fuc(a1-3)]GlcNAc(b1-3)Gal(b1-4)[Fuc(a1-3)]GlcNAc
# How it was run: as §1
# [21] = target: GlcNAc(b1-3)Gal(b1-4)GlcNAc(b1-2)Man(a1-3)[GlcNAc(b1-3)Gal(b1-4)GlcNAc(b1-2)Man(a1-6)]Man(b1-4)GlcNAc(b1-4)GlcNAc
# How it was run: as §1
binder,measurement,setting,value
B1,glycan array binding signal (z-score),Fuc(a1-2)Gal(b1-3)GalNAc,-0.387
same,glycan array binding signal (z-score),[1],-0.401
same,glycan array binding signal (z-score),[2],-0.487
same,glycan array binding signal (z-score),[3],0.249
same,glycan array binding signal (z-score),[4],0.066
same,glycan array binding signal (z-score),[5],-0.576
same,glycan array binding signal (z-score),[6],-0.013
same,glycan array binding signal (z-score),[7],-0.121
same,glycan array binding signal (z-score),Gal(a1-3)Gal(b1-4)Glc,-0.171
same,glycan array binding signal (z-score),[8],0.446
same,glycan array binding signal (z-score),[9],0.127
same,glycan array binding signal (z-score),[10],-0.105
same,glycan array binding signal (z-score),[11],0.266
same,glycan array binding signal (z-score),[12],-0.02
same,glycan array binding signal (z-score),[13],2.12
same,glycan array binding signal (z-score),[14],0.623
same,glycan array binding signal (z-score),[15],1.97
same,glycan array binding signal (z-score),[16],3.26
same,glycan array binding signal (z-score),[17],2.08
same,glycan array binding signal (z-score),Gal3S6S(b1-4)GlcNAc6S,1.12
same,glycan array binding signal (z-score),[18],-0.181
same,glycan array binding signal (z-score),GalNAc(b1-4)Gal(b1-4)Glc,0.482
same,glycan array binding signal (z-score),GalNAc(b1-6)GalNAc,-0.887
same,glycan array binding signal (z-score),[19],-0.297
same,glycan array binding signal (z-score),[20],2.19
same,glycan array binding signal (z-score),[21],-0.301
